An excerpt weighted towards active compounds, which were near 7.2% of everything screened.
Mot1-301 SUMO: yeast Mot1-301 growth rescue at high temperature, primary screen, SUMOylation pathway inhibitor project, S. cerevisiae, ATP luminescence, 38.5C | S. cerevisiae Mot1-301 growth rescue; percent above DMSO median, 100 means doubled | growth rescue, % at 18.8 µM | hit rate 1% among 320,000 | AID 2716, 2010;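 active = every valid replicate shows activation above 250% relative to neutral control wells; inactive = the rest, any valid replicate at or below 250%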;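 also: OY570 slx delta 5 strain wells were the positive control but not used for scaling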
VLA-4 inh: inhibition in human VLA-4 binding assay, primary screen, VLA-4 allosteric modulator project, MLPCN library, flow cytometry, VLA-4 expressing cells | ligand binding flow cytometry | AID 2557, 2010 | inhibition, % (about 7 µM as worked out from the volumes in the protocol) | hit rate 0.2% among 330,000; in the data active = inhibition above about 50%
Efflux pump inh: inhibitors of Candida efflux pumps in yeast, primary screen, S. cerevisiae, Nile Red, multiplex; S. cerevisiae Candida pump triplex; AID 485275, 2010; inhibition, % at 10 µM; hit rate 0.44% among 330,000;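 active = plate passing quality check with inhibition over a set limit, or well fluorescence over plate mean plus 4 SD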;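 also: Nile Red retained in pooled yeast measured as flow cytometry median fluorescence; 0% = buffer negative control and 100% = Enniatin B positive control; higher means more Nile Red kept so more efflux inhibition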
AHR activator: AHR activators, primary screen, cell-based, luminescence, luciferase reporter, human; Aryl hydrocarbon receptor (Homo sapiens), P35869; AHR-responsive luciferase reporter cells; activation, % at 5 µM; hit rate 2.5% among 320,000; AID 2796, 2010; in the data active = activation above about 47%;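 also: 0% = vehicle wells and 100% = reference agonist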
Target sequence (P35869 whole entry, looked up): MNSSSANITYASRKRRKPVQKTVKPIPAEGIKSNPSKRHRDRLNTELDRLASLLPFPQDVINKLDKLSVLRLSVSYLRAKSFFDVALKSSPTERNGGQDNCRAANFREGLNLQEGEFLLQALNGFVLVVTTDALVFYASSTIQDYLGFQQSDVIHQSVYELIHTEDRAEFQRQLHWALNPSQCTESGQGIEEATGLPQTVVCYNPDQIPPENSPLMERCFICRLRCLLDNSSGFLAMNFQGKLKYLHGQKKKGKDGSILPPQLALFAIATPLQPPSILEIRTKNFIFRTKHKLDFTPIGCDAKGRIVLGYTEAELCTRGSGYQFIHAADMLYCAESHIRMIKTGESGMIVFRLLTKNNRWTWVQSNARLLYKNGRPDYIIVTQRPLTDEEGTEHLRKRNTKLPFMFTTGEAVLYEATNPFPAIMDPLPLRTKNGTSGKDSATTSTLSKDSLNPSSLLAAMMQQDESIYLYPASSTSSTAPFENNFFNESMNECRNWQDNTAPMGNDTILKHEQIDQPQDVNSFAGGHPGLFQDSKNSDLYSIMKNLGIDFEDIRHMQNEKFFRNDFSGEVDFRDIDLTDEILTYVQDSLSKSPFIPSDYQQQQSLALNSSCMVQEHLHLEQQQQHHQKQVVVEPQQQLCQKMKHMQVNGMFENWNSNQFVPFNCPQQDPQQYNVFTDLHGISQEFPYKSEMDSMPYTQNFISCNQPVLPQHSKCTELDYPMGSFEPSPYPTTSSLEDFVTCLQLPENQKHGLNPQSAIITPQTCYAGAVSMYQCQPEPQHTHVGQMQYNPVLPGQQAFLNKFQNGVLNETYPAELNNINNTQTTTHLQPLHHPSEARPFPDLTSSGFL
ALR H2O2 inh: inhibitors of human ALR sulfhydryl oxidase, primary screen, biochemical, H2O2 detection, HRP-luminol luminescence, single point; FAD-linked sulfhydryl oxidase ALR (Homo sapiens), P55789; purified ALR, DTT oxidation; inhibition, % (test concentration not listed); hit rate 3.8% among 290,000; AID 485317, 2010;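 active = mean replicate inhibition above about 79%, with every replicate also reaching it, limit read from the data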
A1 inh: caspase 3/7 activation in MEF A1-2A-BIM cells, primary screen, A1 inhibitor project, cell-based, luminescence, HTS; caspase activation, % (concentration not given with the values); Caspase-Glo 3/7 luminescence, 3 h; percent of clofoctol response, vehicle zero; hit rate 0.066% among 330,000;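 active = over half of replicate activation scores above 10%, or exactly half above 10 with the replicate mean above 10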
Numbers without * were called inactive; / = no result given.

SMILES | Mot1-301 SUMO | VLA-4 inh | Efflux pump inh | AHR activator | ALR H2O2 inh | A1 inh
CN1C(=O)/C(=C/c2ccc(OCc3ccc(C(=O)O)cc3)c(Cl)c2)NC1=S | 26 | 3 | 0 | 1 | 39 | 0
COC(=O)c1ccc(C(=O)OC)c(NC(=S)N2CCN(C(=O)C3CCCO3)CC2)c1 (stereo not drawn) | -15 | 17 | 0 | -1 | / | -1
Cc1ccc2[nH]c3c(NCc4ccccc4)ncnc3c2c1 | 266 | 16 | 0 | / | -7 | 1
COc1ccc(CCNC(=O)CN2CCCc3ccccc32)cc1OC | -12 | 13 | 0 | 12 | 54 | 0
COc1ccccc1NC(=O)Nc1ccc(N2CCOCC2)cc1 | 77 | 3 | 0 | 7 | 50 | -6
Cc1ccc(/C(N)=N/OC(=O)c2cccs2)cc1 | 0 | -17 | 0 | -6 | 86* | -5
O=C(COc1ccc(Cl)cc1Cl)NC(=S)N1CCCc2ccccc21 | 86 | 11 | 0 | 16 | 98* | 1
Cc1csc(NC(=O)CSC2=NCCS2)n1 | -10 | -7 | 0 | 5 | 99* | 0
Cc1ccc(CN2CCNC(=O)C2CC(=O)NC2CCCCCC2)o1 (stereo not drawn) | 347* | -3 | 0 | 2 | -8 | 0
O=C(NNC(=O)c1cc(Cl)ccc1[N+](=O)[O-])c1csc(N2CCOCC2)n1 | 31 | -5 | 0 | -1 | -2 | 0
Cc1cc(NC(=O)CN2C(=O)NC(C)(c3ccc(Cl)cc3Cl)C2=O)no1 (stereo not drawn) | 5 | 4 | 1 | -1 | 2 | 0
CC(Oc1cccc(Cl)c1)C(=O)Nc1ccc(N2CCOCC2)cc1N1CCOCC1 (stereo not drawn) | 5 | 5 | 0 | 11 | 98* | 1
N#CCC(=O)Nc1ccc(C(=O)NCCc2c[nH]c3ccccc23)cc1 | 18 | -5 | 0 | 9 | 98* | 0
Cc1cccc(NC(=O)COC(=O)c2nn(C)c(=O)c3ccccc23)c1C | 10 | 1 | 0 | -2 | 0 | -1
Cc1c(OC(C)C(=O)N[C@H](C(=O)O)c2ccccc2)ccc2c3c(c(=O)oc12)CCCC3 (stereo partly drawn) | 10 | 6 | 0 | 1 | 96* | 0
COC(=O)c1sc2nc(-c3ccco3)ccc2c1N | -11 | -19 | 0 | -1 | 98* | -5
CC(=O)N1NC(=Nc2ccccc2)SC1(C)C | 0 | 11 | 0 | 2 | 98* | -1
Cc1noc(C)c1C(=O)N(CC(C)C)c1nc2ccccc2s1 | -7 | 7 | 0 | 1 | 1 | 0
O=C1/C(=C/c2ccncc2)SC(=S)N1Nc1ccccc1 | 132 | 11 | 0 | 9 | 99* | 0
O=C(NC1CCCC1)c1cc2nc(-c3ccco3)cc(C(F)(F)F)n2n1 | -3 | -7 | 0 | -6 | 88* | 0
O=C(c1ccc(=O)oc1)N1CCCc2ccccc21 | 2 | -5 | 0 | 2 | 89* | 0
Cc1cccc(Nc2nnc(SCC(=O)Nc3ccccc3[N+](=O)[O-])s2)c1 | -21 | 18 | 1 | 17 | 3 | -1
O=C1C2C3C=CC(CC3)C2C(=O)N1/N=C/c1ccc(O)cc1 (stereo not drawn) | -7 | 2 | 0 | -2 | 6 | 1
Cc1cc(C)c2c(N)c(C(=O)c3ccc(Cl)cc3Cl)sc2n1 | 97 | -17 | 0 | 34 | / | 0
COCCC(=O)N1CCC(Oc2ccc(C(=O)N3CCCC(OC)C3)cc2)CC1 (stereo not drawn) | / | -9 | 0 | -3 | -4 | /
SMILES | Mot1-301 SUMO | VLA-4 inh | Efflux pump inh | AHR activator | ALR H2O2 inh | A1 inh
CCc1ccc(N(C(=O)CCC(=O)Nc2cc(C)on2)C(C(=O)NC(C)(C)C)c2ccc(OC)cc2)cc1 (stereo not drawn) | -22 | 9 | 0 | 0 | -5 | 2
COc1cc(C)c(CN2CCC(n3nccc3NC(=O)C3CCOC3)CC2)cc1C (stereo not drawn) | 2 | 7 | 0 | 2 | -2 | 0
Cc1ccc(C(C)C)cc1OCC(=O)N/N=C/c1ccc2c(c1)OCCO2 | 38 | 5 | -1 | 5 | -3 | 0
CC(c1n[nH]c(=S)n1-c1ccc(F)cc1)N1CCCCC1 (stereo not drawn) | -28 | -7 | 0 | 0 | 91* | 0
COc1ccccc1C(C)NC(=O)C1CCN(S(=O)(=O)c2cccs2)CC1 (stereo not drawn) | -7 | 25 | 0 | 0 | -6 | 0
CCN1CCN(C(CNS(=O)(=O)c2ccccc2)c2ccccc2)CC1 (stereo not drawn) | -16 | 17 | 0 | 0 | -1 | 0
Cc1cccc(NS(=O)(=O)c2ccc(C3CCCCC3)cc2)c1 | 792* | 11 | 0 | 1 | 50 | 0
NC(=O)Nc1ccc(C(=O)OCC(=O)Nc2ccc([N+](=O)[O-])cc2C(F)(F)F)cc1 | -3 | -16 | 0 | 6 | -4 | 0
CC[n+]1c(/C=C/c2cc([N+](=O)[O-])ccc2O)ccc2ccccc21 | 61 | 9 | 0 | -7 | -50 | -2
COc1cc(C(=O)NCC(c2cccs2)N2CCc3ccccc32)cc(OC)c1OC (stereo not drawn) | -24 | 13 | 0 | 48* | 37 | 1
CCN(CC)C(=O)CSc1nc2ncc(Br)cc2[nH]1 | 1 | 0 | 0 | 63* | -5 | 0
Cc1cc(C(F)(F)F)cc(NNC(=O)NC(=O)c2c(F)cccc2Cl)n1 | -14 | -1 | 0 | 0 | / | 1
COc1ccc(-c2cc(-c3n[nH]c(=S)n3-c3ccccc3OC)[nH]n2)cc1 | -11 | -9 | 0 | 21 | 88* | 0
CN(C)c1ccc(Nc2cc(Cl)ncn2)cc1 | 13 | 0 | 1 | 73* | 99* | 0
O=C(COC(=O)CCC(=O)c1ccc(F)cc1)Nc1cccc(S(=O)(=O)N2CCCC2)c1 | -5 | 3 | 0 | 1 | -3 | 2
COCCN(C(=O)COC(=O)/C=C/c1cccc(C(F)(F)F)c1)c1c(N)n(CC(C)C)c(=O)[nH]c1=O | 2 | 5 | 0 | -1 | 1 | -1
O=C(CSc1ccc2nnc(-c3cccnc3)n2n1)Nc1ccccc1C(F)(F)F | 298* | 14 | 0 | 1 | -6 | 2
O=C(CSc1nc2ccccc2s1)N1CCOCC1 | 3 | 7 | 0 | 8 | 97* | -1
O=Cc1c(-c2ccc(F)cc2)nc2ccccn12 | 249 | -3 | 1 | 70* | 13 | -2
COc1ccccc1OCCNC(=O)c1ccc(C)o1 | 14 | 5 | 0 | 10 | 4 | 0
Cc1cc(N)ccc1-n1c(C)ccc1C | -8 | 0 | 0 | 110* | 17 | /
COc1ccc(NC(=S)/N=C(\N)Nc2nc(C)c3ccc(C)cc3n2)cc1 | -10 | 4 | 0 | 55* | / | 0

Source: PubChem (several laboratories)
